An excerpt weighted towards active compounds, which were near 2.3% of everything screened.
Mcl-1 Bim block = human Bim-Mcl-1 interaction inhibition. inhibition, % at 10 µM. Bead-based flow cytometry, Bim peptide-Mcl-1 binding. 0.1% of 190,000 active; in the data active = inhibition above about 40%;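 also: 0% = no compound tracer wells and 100% = peptide blocker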
Mcl1 Noxa PPI = Mcl-1/Noxa interaction inhibition; Q07820; TR-FRET Mcl-1/Noxa peptide binding, 2 h; inhibition, % at 21.7 µM; 1.5% of 220,000 active;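 active = compounds that cut the protein-peptide binding signal by more than 50% relative to plate controls in a single-dose test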;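 also: His-tagged Mcl-1 with rhodamine Noxa BH3 peptide and terbium anti-His antibody; 0% = Mcl-1 plus Noxa peptide wells and 100% = peptide-only wells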
Bcl-xL primary = inhibitors of human Bcl-xL. Q07817. GST-Bcl-xL / FITC-Bim BH3 peptide fluorescence polarization. inhibition, % at 10.9 µM. 0.7% of 320,000 active. AID 2129;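 active = inhibition above the mean of all tested compounds plus 3 SD, cutoff set per campaign, cut at about 30% in these data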;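 also: 0% = DMSO wells and 100% = unlabeled Bim-BH3 peptide competitor; inhibitors lower millipolarization by displacing the labeled peptide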
Target sequence (Q07817 whole entry, looked up): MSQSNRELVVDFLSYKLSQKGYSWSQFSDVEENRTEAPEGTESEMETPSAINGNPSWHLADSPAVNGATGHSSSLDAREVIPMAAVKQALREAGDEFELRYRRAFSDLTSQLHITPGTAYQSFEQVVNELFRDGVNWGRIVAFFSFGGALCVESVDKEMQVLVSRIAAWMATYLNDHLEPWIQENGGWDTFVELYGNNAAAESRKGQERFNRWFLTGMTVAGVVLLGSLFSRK
MCL1-BIM inh = disrupts human MCL1 binding to BIM-BH3 peptide; Q07820; GST-MCL1 / FITC-Bim-BH3 fluorescence polarization; 0.68% of 320,000 active; inhibition, % at 10.9 µM;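 active = inhibition above the mean inhibition of all tested compounds plus 3 SD, set per campaign, cut at about 40% in these data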;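 also: 0% = DMSO wells and 100% = unlabeled Bim-BH3 peptide control; higher means more loss of mP so more displacement of Bim peptide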
GLD-1 TGE inh = GLD-1-TGE RNA interaction inhibition (C. elegans); 0.44% of 320,000 active; inhibition, % at 5.96 µM; purified GLD-1 + fluorescein TGE RNA, fluorescence polarization; Q17339;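 active = percent inhibition above a per-plate cutoff, the plate mean of test compounds plus 3 SD, cut at about 30% in these data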;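 also: 0% = DMSO wells with GLD-1 and probe and 100% = wells lacking GLD-1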
Target sequence (Q17339 whole entry, looked up): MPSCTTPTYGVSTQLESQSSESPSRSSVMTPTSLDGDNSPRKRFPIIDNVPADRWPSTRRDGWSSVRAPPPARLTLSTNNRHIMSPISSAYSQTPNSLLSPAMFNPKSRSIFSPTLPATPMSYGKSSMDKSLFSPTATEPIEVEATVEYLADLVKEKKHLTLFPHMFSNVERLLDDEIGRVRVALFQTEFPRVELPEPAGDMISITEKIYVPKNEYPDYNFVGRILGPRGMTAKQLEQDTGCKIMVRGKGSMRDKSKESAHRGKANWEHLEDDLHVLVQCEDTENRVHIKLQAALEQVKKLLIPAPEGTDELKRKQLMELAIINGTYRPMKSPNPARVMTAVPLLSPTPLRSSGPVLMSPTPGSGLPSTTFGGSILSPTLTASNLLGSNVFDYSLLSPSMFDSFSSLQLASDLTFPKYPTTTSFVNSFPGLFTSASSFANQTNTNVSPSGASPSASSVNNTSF
Mcl1 Bid PPI = Mcl-1/Bid interaction inhibition; AID 1021; inhibition, % at 21.7 µM; Q07820; TR-FRET Mcl-1/Bid-Dy647 peptide binding, 1536-well; 0.97% of 220,000 active;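 active = compounds that cut the binding signal by more than half at the single screening dose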;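 also: His-tagged Mcl-1 with europium anti-His antibody binding Bid BH3 peptide; 0% = Mcl-1 plus peptide wells and 100% = peptide-only wells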
Bcl-xL conf = Bcl-xL (human) inhibition, MCL1 counter-screen confirmation | 54% of 1,700 active | inhibition, % at 10.9 µM | GST-Bcl-xL / FITC-Bim BH3 peptide FP binding | shares compounds with MCL1-BIM inh;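 active = inhibition above a cutoff equal to the mean inhibition of all tested compounds plus 3 SD, cut at about 30% in these data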;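 also: 0% = DMSO wells and 100% = unlabeled Bim BH3 control peptide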
MCL1 BIM confirm = confirmation of human MCL1 and BIM-BH3 interaction inhibitors; shares compounds with MCL1-BIM inh; GST-MCL1 / FITC-Bim-BH3 fluorescence polarization; inhibition, % at 10.9 µM; 61% of 1,700 active;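 active = inhibition above the average of all tested compounds plus 3 SD, cut at about 40% in these data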;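 also: 0% = DMSO wells and 100% = unlabeled Bim-BH3 control peptide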
Starred values were filed as active, the others as inactive; x = no result shown; + = active, no number; ! = a repeat was not active.

SMILES | Mcl-1 Bim block | Mcl1 Noxa PPI | Bcl-xL primary | MCL1-BIM inh | GLD-1 TGE inh | Mcl1 Bid PPI | Bcl-xL conf | MCL1 BIM confirm
Cc1cc(C)cc(-c2nnc(SCC(=O)c3ccc4c(c3)OCCO4)o2)c1 | -1.0 | -10.9 | 0.5 | -3.5 | 5.4 | -3.0 | x | x
CN(C)C(=O)c1cccn1-c1ncc(C(F)(F)F)cc1Cl | -2.0 | 2.8 | 3.8 | 0.9 | -7.6 | -8.2 | x | x
COc1ccc(Cl)cc1C(=O)Nc1ccncc1 | x | x | 1.6 | -4.5 | 3.3 | x | x | x
O=C(N/N=C/c1cccc(F)c1)c1cc(-c2ccco2)nc2ccccc12 | -2.0 | 90.5* | 16.3 | 73.6* | 3.9 | -18.6 | 24.4 | 63.6*
O=C(O)c1cccc(S(=O)(=O)Nc2cccc(S(=O)(=O)N3CCCCCC3)c2)c1 | -6.0 | 15.4 | 6.3 | -1.8 | 2.7 | 1.3 | x | x
COC(CNC(=O)c1ccc2c3c(onc13)-c1ccccc1C2=O)OC | x | 70.5* | + | + | + | -186.8 | + | +
N#Cc1c(NC(=O)c2ccco2)sc2c1CCC2 | x | x | 21.0 | 55.8* | 6.4 | x | 24.9 | 35.6
CC(C)N=c1cc2n(-c3ccc(Cl)cc3)c3ccccc3nc-2cc1Nc1ccc(Cl)cc1 | x | x | 78.0* | 117.8* | 28.7 | x | + | +
CCN(C(=O)Cn1c(=O)oc2ccccc21)c1cccc(C)c1 | x | x | -1.4 | -2.1 | -3.6 | x | x | x
Cc1nc2nc(-c3cccs3)cn2nc1C | 0.0 | 61.6* | 105.6* | 112.8* | 72.4* | -27.4 | 100.2* | 126.7*
Brc1cccc(C2Nc3cccc4cccc(c34)N2)c1 | x | x | 27.3 | 44.2* | 19.0 | x | 24.4 | 26.3
CCN(CC)C(=O)C1c2ccccc2Oc2ccccc21 | x | x | 194.5* | + | 168.7* | x | 90.5* | 125.5*
COc1ccc(C2CC(=O)C(C=NCCCO)=C(O)C2)cc1 (stereo unspecified) | x | x | 63.8* | 80.0* | 22.0 | x | 61.3* | 84.7*
Nc1ccc(N2CCCCCC2)cc1 | 7.0 | 65.0* | 26.7 | 41.7* | 20.6 | -19.3 | 38.3* | 57.4*
Cc1ccc(S(C)(=O)=O)cc1C(=O)OCC(=O)N(Cc1ccccc1)Cc1ccccc1 | x | x | 3.2 | 0.1 | 3.0 | x | x | x
Clc1ccc(NCc2cccnc2)cc1 | x | x | 2.9 | -2.9 | 1.2 | x | x | x
CC1(OC(=O)c2ccco2)C(=O)C=C2C=C(C3CC3)OC=C2C1=O (stereo unspecified) | x | x | 75.0* | 79.4* | 63.1* | x | 39.7* | 58.7*
CCOC(=O)c1ccc2c(c1)C1C=CCC1C(C(=O)OCC)N2 (stereo unspecified) | x | x | 25.0 | 22.2 | -0.4 | x | x | x
c1ccc(C2Nc3cccc4cccc(c34)N2)cc1 | x | x | 38.6* | 51.8* | 13.2 | x | 40.1* | 55.0*
Cc1ccc(S(=O)(=O)N2CC(O)C[C@H]2C(=O)OCC(=O)Nc2ccc(N3CCCCC3)cc2)cc1C (stereo partly specified) | x | x | 2.0 | 1.4 | 7.4 | x | x | x
COc1cc(/C=C/C(=O)CC(=O)/C=C/c2ccc(O)c(OC)c2)ccc1O | 12.0 | 51.2* | 17.7 | 57.4* | -107.9 | 1.4 | 4.6 | -24.1
CN1CCN(CCP(=O)(c2ccccc2)c2ccccc2)CC1 | -2.0 | -125.8 | -1.7 | -1.8 | -1.8 | -15.0 | x | x
O=C1c2cccc3c(N4CCCCC4)ccc(c23)C(=O)N1c1ccc(O)cc1 | 2.0 | 15.2 | 54.1* | 68.5* | 36.4* | -50.1 | 59.6* | 71.5*
CC(=O)/C(=N\Nc1ccccc1Cl)Sc1cccc2cccnc12 | -3.0 | 11.1 | 5.6 | 1.8 | 3.2 | -29.2 | x | x
OCC(Cc1ccccc1)Nc1c2ccccc2nc2ccccc12 (stereo unspecified) | -3.0 | 22.9 | 27.8 | 40.1* | 15.7 | -24.7 | 21.6 | 24.3
SMILES | Mcl-1 Bim block | Mcl1 Noxa PPI | Bcl-xL primary | MCL1-BIM inh | GLD-1 TGE inh | Mcl1 Bid PPI | Bcl-xL conf | MCL1 BIM confirm
CN1CCc2cccc3c2C1Cc1ccc(O)c(O)c1-3 (stereo unspecified) | x | x | 33.2* | 48.5* | 6.8 | x | 45.5* | 69.7*
CC(=O)c1ccc(OC(=O)Cc2cccc3ccccc23)cc1 | x | x | -2.3 | 3.3 | 2.0 | x | x | x
NC(=O)c1sc(=S)n2c1[nH]c(=O)c1sccc12 | -1.0 | 24.7 | 10.8 | 5.9 | 1.6 | -33.4 | x | x
O=C(O)c1ccccc1NS(=O)(=O)c1cccc(-n2sc3ccccc3c2=O)c1 | x | x | 23.4 | 55.9* | 9.9 | x | 35.0* | 68.3*
CCN1CCN(CCCNC(=O)CNC(=O)c2nn(-c3ccc(OC)cc3OC)c(=O)c3ccccc23)CC1 | x | x | 5.3 | 9.3 | -3.4 | x | x | x
Cc1ccc(C(=O)OCC(=O)N(C)c2c(N)n(Cc3ccccc3)c(=O)[nH]c2=O)s1 | x | x | 1.9 | -4.5 | 1.0 | x | x | x
CCOC(=O)c1c(C)[nH]c(C2=NNC(=Nc3ccc(OCC)cc3)SC2)c1C | -7.0 | -21.9 | 76.7* | 69.6* | 17.1 | -64.7 | 21.3 | 13.1
CN(C)c1ccc(/C=N/N(CCO)C2=NS(=O)(=O)c3ccccc32)cc1 | x | x | + | 140.2* | 35.8* | x | + | +
COc1ccc(CCC(=O)N2CCCC(Nc3ccc(C)c(C)c3)C2)cc1OC (stereo unspecified) | x | x | 4.4 | -0.7 | -3.1 | x | x | x
CCC(=O)c1ccc(OCC(O)CN2CCOCC2)cc1 (stereo unspecified) | 0.0 | 3.8 | 3.7 | 4.1 | 1.6 | -1.0 | x | x
CC(C)=CCc1c(O)ccc2c1OC(c1ccc(O)c(O)c1)CC2=O (stereo unspecified) | -1.0 | 32.8 | 7.4 | 16.4 | 10.2 | -6.5 | x | x
Cc1c2ccccc2nc2c(F)c(NCCO)c(F)c(F)c12 | -1.0 | -33.9 | 157.3* | + | 83.0* | -54.8 | + | +
O=C(c1nc2ccc(Cl)cn2c1CN1CCCC1)N1CCc2ccccc2C1 | x | x | 56.6* | 67.4* | 37.2* | x | 62.7* | 87.2*
O=c1oc2c(O)c(O)cc3c(=O)oc4c(O)c(O)cc1c4c23 | 10.0 | 85.9* | 74.1* | 97.2* | 8.4 | 76.0* | 79.4* | 98.2*
O=C(C1CCCN(Cc2ccc([N+](=O)[O-])cc2)C1)N1CCCCC1 (stereo unspecified) | x | x | -0.2 | 6.6 | -8.4 | x | x | x
c1csc(C2Nc3cccc4cccc(c34)N2)c1 | 0.0 | x | 60.5* | 62.0* | 20.5 | -13.1 | 25.1 | 21.6

Bioassay records deposited in PubChem BioAssay by several laboratories.
